# The sample as a whole holds a higher share of hits than the screen did.
# nsP2pro primary: CHIKV nsP2 protease inhibition, primary qHTS. Q8JUX6. FRET peptide cleavage, nsP2pro, fluorescence 1 h. Potency, µM (titrated, usually from 24.9 µM), most hits filed as inhibitors. actives 1.1% (n = 31,000). AID 1964107; further: nearly all actives have a fitted effect of over 60% in size
#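 FRET cleavage of 2.5 uM peptide 2 by 150 nM CHIKV protease domain at pH 8.0 (Tris, Tween 20). Compounds at 7 concentrations (up to 25 uM) preincubated 15 min. Fluorescence read after 1 h at room temperature.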
# CHIKV nsP2 cell: inhibits CHIKV nsP2 protease in cells | actives 10% (n = 450) | shares compounds with nsP2pro primary | Potency, µM (titrated, usually from 51.1 µM), actives largely listed as inhibitors | cell-based CHIKV nsP2 protease reporter assay; further: nearly all actives have a fitted effect of over 70% in size
# NSP2 full ctr: selectivity test for CHIKV nsP2 protease inhibitors: full-length NSP2 | shares compounds with nsP2pro primary | Full-length CHIKV NSP2 protease enzymatic counterscreen | Potency, µM (titrated, usually from 50.7 µM), actives largely listed as inhibitors | actives 39% (n = 410) | AID 1964101; further: nearly all actives have a fitted effect of over 65% in size
# Furin counterscr: human furin inhibition, counterscreen for nsP2pro inhibitors. actives 6% (n = 410). shares compounds with nsP2pro primary. Recombinant human furin enzymatic counterscreen, fluorogenic substrate. Potency, µM (doses to about 50.6 µM), hits mostly inhibitors
# nsP2 NS23 pep: nsP2pro inhibition on native NS2/3 peptide substrate; Potency, µM (top dose mostly 51 µM), hits mostly inhibitors; actives 34% (n = 410); Purified CHIKV nsP2 protease, endogenous NS2/3 peptide cleavage; shares compounds with nsP2pro primary; further: nearly all actives have a fitted effect of over 55% in size
# Papain counter: inhibits papain in a CHIKV nsP2 protease selectivity counterscreen; actives 5% (n = 410); shares compounds with nsP2pro primary; AID 1964104; Potency, µM (top dose mostly 51 µM), most hits filed as inhibitors; purified papain protease activity, enzymatic inhibition
# Target sequence (P00784 whole entry, looked up): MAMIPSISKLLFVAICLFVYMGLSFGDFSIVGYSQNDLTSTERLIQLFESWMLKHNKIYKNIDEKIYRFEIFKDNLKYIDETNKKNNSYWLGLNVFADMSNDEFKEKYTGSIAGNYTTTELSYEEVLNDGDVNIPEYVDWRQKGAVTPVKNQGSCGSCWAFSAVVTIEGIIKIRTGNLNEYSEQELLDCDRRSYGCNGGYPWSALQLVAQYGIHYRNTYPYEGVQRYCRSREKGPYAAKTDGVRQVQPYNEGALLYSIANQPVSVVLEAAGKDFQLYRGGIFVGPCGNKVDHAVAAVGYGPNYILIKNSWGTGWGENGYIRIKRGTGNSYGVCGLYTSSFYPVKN
# nsP2pro conf qHTS: confirmation of CHIKV nsP2 protease inhibitors | shares compounds with nsP2pro primary | CHIKV nsP2 protease enzymatic activity, qHTS | Potency, µM (series often up to 25.5 µM), actives largely listed as inhibitors | actives 43% (n = 410) | AID 1964105; further: nearly all actives have a fitted effect of over 75% in size
# HCV NS3 counter: selectivity counter-screen for CHIKV nsP2 protease inhibitors: HCV NS3/4A. shares compounds with nsP2pro primary. HCV NS3/4A protease biochemical counterscreen. Potency, µM (doses to about 50.9 µM), usual class: inhibitors. actives 20% (n = 410); further: nearly all actives have a fitted effect of over 55% in size
# Numbers stand for hits; - = inactive; ? = inconclusive; ! = not confirmed by another sample; [ ] = remark or other dose. The call rests on the fitted dose curve.
SMILES,nsP2pro primary,others
CC(C)(C)C(=O)NCCNC(=O)c1cccc(-c2ccc(C(F)(F)F)cc2)c1,-,
CC(C)=CCC/C(C)=C/Cc1ccc(O)c(C2OC(=O)c3cc(C(=O)O)cc(O)c32)c1O (centres undefined),-,
COc1cccc(-c2cn(-c3ccc(CCN4CCC(O)CC4)cc3)c3ncnc(N)c23)c1,-,
CN(Cc1cccn1C)C(=O)c1ccc(F)cc1,-,
CC1CC2(O)OC(=O)C3=C2C(CCC3)[C@@]12C[C@@H](c1ccoc1)OC2=O (some centres undefined),?,CHIKV nsP2 cell=-;NSP2 full ctr=?;Furin counterscr=-;nsP2 NS23 pep=?;Papain counter=-;nsP2pro conf qHTS=-;HCV NS3 counter=1.8µM
CC(=O)Nc1sc2c(c1C(=O)c1ccccc1)CCN(C(C)C)C2,-,
CCCCOc1ccc(-c2cncc(C(=O)NCc3cccnc3N3CCOCC3)c2)cc1Cl,-,
c1ccc(-c2nc(-c3ccc(OC4CNC4)cc3)no2)cc1,-,
Cc1nc(C(=O)N2CC[C@H](NC(=O)c3cnccn3)C[C@H]2C(=O)N[C@@H](Cc2cccs2)C(N)=O)cs1,-,
O=C(O)CCc1ccc(NCc2cccc3c2CCCN3CCOc2ccccc2)cc1F,-,
Cc1nc(C)c(C(=O)N2CCC(c3nnc(Cn4ccnc4)n3C)CC2)o1,-,
CCS(=O)(=O)N1CCC(N2C(=O)C(OCC3CC3)C23CCCCC3)CC1 (centres undefined),-,
Fc1ccc(-c2cccc(CN3CCOCC3)c2)c(Cl)c1,-,
Cc1ccc(S(=O)(=O)c2nc(-c3ccccc3F)oc2NCc2ccccc2)cc1,-,
Oc1cc(NCc2ccc(Cl)cc2)cc2cccnc12,-,
Fc1cc(Nc2nc(-c3ccncc3)nc3ccccc23)ccc1-c1cncnc1,-,
CN1CCN(C[C@@H]2CN(C(=O)CCCc3cccs3)C[C@@H]2CO)CC1,-,
CC(NC(=O)[C@H](Cc1ccccc1)NC(=O)OCc1ccccc1)C(=O)CF (some centres undefined),-,
CC(=O)N1c2nc(-c3ccco3)nn2C2(CCCCC2)[C@@H]2CCCC[C@@H]21,-,
NC(=O)N/N=C/c1ccc([N+](=O)[O-])o1,-,
CCCC(=O)OC[C@@H](OC(=O)CCC)[C@@H](OC(=O)CCC)[C@H](Cn1c2nc(=O)[nH]c(=O)c-2nc2cc(C)c(C)cc21)OC(=O)CCC,0.7µM,CHIKV nsP2 cell=-;NSP2 full ctr=-;Furin counterscr=-;nsP2 NS23 pep=-;Papain counter=?;nsP2pro conf qHTS=-;HCV NS3 counter=-
CC(C)(N)c1cc(C(=O)N[C@@H]2CCc3ccc(Oc4ccnc5c4CCC(=O)N5)cc3C2)cc(C(F)(F)F)c1,-,
O=C(NCc1cccnc1)c1cc(CN2CCC(Cc3ccccc3)CC2)on1,-,
CC(=O)N1CCCN(c2ncnc3c2CN(C2CCCCC2)C(=O)CN3C)CC1,-,
CC(C)(C)OC(=O)N1CCC(c2c(C(=O)NCCN3CCc4ccccc4C3)cnn2-c2ccc(F)cc2F)CC1,-,
SMILES,nsP2pro primary,others
COC(=O)C1=CO[C@@H](O[C@@H]2O[C@H](CO)[C@@H](O)[C@H](O)[C@H]2O)[C@@H]2C(C)CC(=O)[C@]12O (some centres undefined),-,
NC1CCN(c2cnc3c(O)ccc(C(=O)O)c3c2)CC1,-,
C=C(C)C(=O)O[C@H]1[C@H]2C(=C)C(=O)O[C@@H]2/C=C(\CO)CC/C=C(/C=O)[C@@H]1O,-,
O=C(NCc1ccccc1)c1ccccc1OC1CN(C2CCC2)C1,-,
Brc1ccc(-c2ccc(C3Nc4cccc5cccc(c45)N3)o2)cc1,-,
Cc1cccc(N2CCN(c3ccc(C(=O)O)cc3NC(=O)c3cccc(Cl)c3)CC2C)c1 (centres undefined),?,CHIKV nsP2 cell=-;NSP2 full ctr=-;Furin counterscr=-;nsP2 NS23 pep=18µM;Papain counter=?;nsP2pro conf qHTS=8µM;HCV NS3 counter=?
C=C(CO)C12OC1C1(C)C(=CC2=O)C(O)C(O)CC1C (centres undefined),-,
COc1ccc(OC)c(CN2CCNc3cc(-c4ccnc(C)c4)ncc3C2)c1,-,
COc1ccc(NC(=O)C(OC(=O)CNC(=O)c2ccccc2)c2ccccc2)c(C)c1 (centres undefined),-,
O=C(NCc1ccc(Cl)cc1)c1ccc2cc[nH]c2n1,-,
COC(=O)c1c(NC(=O)CCCOc2cccc(C)c2)sc2c1C(C(=O)OC)CC2 (centres undefined),1.9µM,CHIKV nsP2 cell=14.6µM!;NSP2 full ctr=18.3µM;Furin counterscr=-;nsP2 NS23 pep=5.17µM;Papain counter=-;nsP2pro conf qHTS=2.52µM;HCV NS3 counter=-
Cc1ccc(S(=O)(=O)c2ccc([N+](=O)[O-])o2)cc1,0.56µM,CHIKV nsP2 cell=?;NSP2 full ctr=1.5µM;Furin counterscr=-;nsP2 NS23 pep=4.6µM;Papain counter=?;nsP2pro conf qHTS=0.56µM;HCV NS3 counter=-
CCOc1ccc(CCNC(=O)c2ccccn2)cc1OCC,-,
CC(=O)O[C@@H]1C=C2[C@H](CC[C@@]3(C)[C@@]2(O)CC[C@H]2Cc4c([nH]c5ccccc45)[C@@]23C)O[C@@H]1C(C)(C)O,-,
Cn1c(C(=O)Nc2ccc3c(c2)OCO3)cc2c1CCN(Cc1cccc(F)c1)C2,-,
O=C(COc1ccccc1CNc1ccc(F)cc1)Nc1ccc(Cl)cc1,-,
Cn1ncc(-c2nnc(-c3ccccc3)n2CCCn2ccnc2)c1N,-,
CN1CCc2nc(C(=O)N[C@@H]3C[C@@H](C(=O)N(C)C)CC[C@@H]3NC(=O)C(=O)Nc3ccc(Cl)cn3)sc2C1,?,CHIKV nsP2 cell=-;NSP2 full ctr=-;Furin counterscr=-;nsP2 NS23 pep=-;Papain counter=-;nsP2pro conf qHTS=-;HCV NS3 counter=-
NCCCC(N)CC(=O)NCC1NC(=O)C(CO)NC(=O)C(N)CNC(=O)C(C2CCN=C(N)N2)NC(=O)C(=CNC(N)=O)NC1=O (centres undefined),-[0.199 µM],
Cn1c(=O)cc(SCC(=O)N2CCN(c3ccccc3F)CC2)c2ccccc21,-,
O=C(c1ccc2ccccc2n1)N1CCc2nnc(CCc3ccccc3)n2CC1,-,
Fc1ccccc1C1=NC(c2ccc(C(F)(F)F)cc2)=Nc2ccccc2N1,-,
